Rows were chosen to be rich in hits. Some 2.3% of all compounds tested hit in one or more screens of this group.
GLD-1 TGE inh: GLD-1-TGE RNA interaction inhibition (C. elegans); 320,000 tested, 0.44% active; inhibition, % at 5.96 µM; purified GLD-1 + fluorescein TGE RNA, fluorescence polarization; Q17339;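 active means percent inhibition above a per-plate cutoff, the plate mean of test compounds plus 3 SD, cut at about 30% in these data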;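 further: 0% = DMSO wells with GLD-1 and probe and 100% = wells lacking GLD-1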
Target sequence (Q17339 whole entry, looked up): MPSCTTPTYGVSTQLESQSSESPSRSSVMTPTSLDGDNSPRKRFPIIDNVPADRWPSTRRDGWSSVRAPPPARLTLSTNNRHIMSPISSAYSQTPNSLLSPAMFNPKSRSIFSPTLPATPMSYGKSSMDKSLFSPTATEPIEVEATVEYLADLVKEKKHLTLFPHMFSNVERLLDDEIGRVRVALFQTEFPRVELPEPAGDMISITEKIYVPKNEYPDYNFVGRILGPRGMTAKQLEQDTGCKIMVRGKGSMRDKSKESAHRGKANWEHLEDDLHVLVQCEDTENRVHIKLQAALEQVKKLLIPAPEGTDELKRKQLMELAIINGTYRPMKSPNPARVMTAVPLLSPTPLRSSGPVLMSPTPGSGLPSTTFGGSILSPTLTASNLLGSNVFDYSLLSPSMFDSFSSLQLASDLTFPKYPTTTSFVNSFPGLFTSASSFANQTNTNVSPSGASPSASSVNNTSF
Bcl-xL primary: blocks human Bcl-xL binding to Bim BH3 peptide; Q07817; GST-Bcl-xL / FITC-Bim BH3 peptide fluorescence polarization; inhibition, % at 10.9 µM; 320,000 tested, 0.7% active;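 active means inhibition above the mean of all tested compounds plus 3 SD, cutoff set per campaign, cut at about 30% in these data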;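 further: 0% = DMSO wells and 100% = unlabeled Bim-BH3 peptide competitor; inhibitors lower millipolarization by displacing the labeled peptide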
Mcl1-Bid inh: Mcl-1/Bid interaction inhibition. Q07820. 220,000 tested, 0.97% active. TR-FRET Mcl-1/Bid-Dy647 peptide binding, 1536-well. inhibition, % at 21.7 µM;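 active means compounds that cut the binding signal by more than half at the single screening dose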;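 further: His-tagged Mcl-1 with europium anti-His antibody binding Bid BH3 peptide; 0% = Mcl-1 plus peptide wells and 100% = peptide-only wells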
Mcl-1 Bim block: human Bim-Mcl-1 interaction inhibition; Bead-based flow cytometry, Bim peptide-Mcl-1 binding; inhibition, % at 10 µM; 190,000 tested, 0.1% active; in the data active means inhibition above about 40%;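 further: 0% = no compound tracer wells and 100% = peptide blocker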
Mcl1-Noxa inh: Mcl-1/Noxa interaction inhibition; Q07820; TR-FRET Mcl-1/Noxa peptide binding, 2 h; inhibition, % at 21.7 µM; 220,000 tested, 1.5% active; AID 1022;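 active means compounds that cut the protein-peptide binding signal by more than 50% relative to plate controls in a single-dose test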;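 further: His-tagged Mcl-1 with rhodamine Noxa BH3 peptide and terbium anti-His antibody; 0% = Mcl-1 plus Noxa peptide wells and 100% = peptide-only wells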
MCL1-BIM inh: MCL1-BIM-BH3 interaction inhibition (human); GST-MCL1 / FITC-Bim-BH3 fluorescence polarization; inhibition, % at 10.9 µM; Q07820; 320,000 tested, 0.68% active;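 active means inhibition above the mean inhibition of all tested compounds plus 3 SD, set per campaign, cut at about 40% in these data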;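 further: 0% = DMSO wells and 100% = unlabeled Bim-BH3 peptide control; higher means more loss of mP so more displacement of Bim peptide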
An asterisk follows results filed as active.

Screening O=C(NC1CC1)c1cc(Cl)ccc1[N+](=O)[O-] returned GLD-1 TGE inh 6, Bcl-xL primary 4, Mcl1-Bid inh -121, Mcl-1 Bim block -2, Mcl1-Noxa inh 71* and MCL1-BIM inh 6.
For CC1(C)CC=C(NNC(=O)c2cccnc2)C(=O)C1 the results were GLD-1 TGE inh 67*, Bcl-xL primary 14, Mcl1-Bid inh -45, Mcl-1 Bim block -2, Mcl1-Noxa inh 4 and MCL1-BIM inh 16.
Screening O=C(Nc1ccc(O)c(-c2nc3ccccc3s2)c1)c1cc(=O)c2ccccc2o1 returned GLD-1 TGE inh 4, Bcl-xL primary 2, Mcl1-Bid inh 52*, Mcl-1 Bim block -7, Mcl1-Noxa inh 51* and MCL1-BIM inh -5.
COc1ccc(NC(=O)/C(C#N)=C/c2ccc(Br)o2)cc1 was read as GLD-1 TGE inh 3, Bcl-xL primary 5, Mcl1-Bid inh -31, Mcl-1 Bim block 0, Mcl1-Noxa inh 58* and MCL1-BIM inh 25.
Screening CCc1ccc(CCC(=O)Nc2ccc(C)cc2C)o1 returned GLD-1 TGE inh 4, Bcl-xL primary 1, Mcl1-Bid inh 84*, Mcl-1 Bim block -1, Mcl1-Noxa inh 38 and MCL1-BIM inh 5.
O=C(COc1ccc(S(=O)(=O)N2CCOCC2)cc1Cl)N1CCCC1 was read as GLD-1 TGE inh 6, Bcl-xL primary 0 and MCL1-BIM inh -5.
Screening CN=c1scc(-c2cccs2)n1/N=C/c1ccccc1O returned GLD-1 TGE inh 5, Bcl-xL primary 9, Mcl1-Bid inh -37, Mcl-1 Bim block -7, Mcl1-Noxa inh 3 and MCL1-BIM inh 8.
`CC1(C)Cc2c(sc(N)c2C#N)C(C)(C)N1` gave GLD-1 TGE inh -11, Bcl-xL primary 6, Mcl1-Bid inh -68, Mcl-1 Bim block -6, Mcl1-Noxa inh 3 and MCL1-BIM inh 0.
For Cc1ccc2nc(NC(=O)c3ccc(-c4nc5ccccc5s4)s3)sc2c1 the results were GLD-1 TGE inh 2, Bcl-xL primary 3, Mcl1-Bid inh 79*, Mcl-1 Bim block 0, Mcl1-Noxa inh 52* and MCL1-BIM inh 1.
For O=C1c2ccccc2C(=O)C1c1ccnc2ccccc12 the results were GLD-1 TGE inh -8, Bcl-xL primary 1, Mcl1-Bid inh 14, Mcl-1 Bim block 2, Mcl1-Noxa inh 31 and MCL1-BIM inh -6.
For O=C(CCCN1C(=O)c2ccccc2C1=O)NCCCn1ccnc1 the results were GLD-1 TGE inh 0, Bcl-xL primary 10, Mcl1-Bid inh 82*, Mcl-1 Bim block -1, Mcl1-Noxa inh 19 and MCL1-BIM inh 3.
For COc1ccc(OCCN2CCN(C(=O)c3ccc(OC)c(OC)c3)CC2)cc1 the results were GLD-1 TGE inh -8, Bcl-xL primary 2 and MCL1-BIM inh -3.
Screening COc1ccc(CCNS(=O)(=O)c2ccc3c(c2)CCN3C(=O)CCC(=O)O)cc1OC returned GLD-1 TGE inh -8, Bcl-xL primary -4, Mcl1-Bid inh -28, Mcl-1 Bim block 0, Mcl1-Noxa inh -3 and MCL1-BIM inh -11.
Screening CCOC(=O)N1CCC(NC(=O)C2CCN(S(=O)(=O)c3c(C)noc3C)CC2)CC1 returned GLD-1 TGE inh -4, Bcl-xL primary 4, Mcl1-Bid inh 55*, Mcl-1 Bim block -1, Mcl1-Noxa inh -7 and MCL1-BIM inh 10.
Screening Cc1nc2ccc(C(=O)O)cc2c2c1CC(C)S2 (centres undefined) returned GLD-1 TGE inh 7, Bcl-xL primary 16, Mcl1-Bid inh 7, Mcl-1 Bim block 0, Mcl1-Noxa inh 51* and MCL1-BIM inh 26.
Screening COc1ccc(/C=C(\C#N)C(=O)NCc2ccccc2)cc1O returned GLD-1 TGE inh 1, Bcl-xL primary 1 and MCL1-BIM inh -2.
Screening COC(=O)CCCC1=CC2=CC(=O)C(C)(O)C(=O)C2=CO1 (centres undefined) returned GLD-1 TGE inh 24, Bcl-xL primary 23 and MCL1-BIM inh 30.
COCc1cc(C)nc2sc(C(=O)Nc3ccccc3OC)c(N)c12 was read as GLD-1 TGE inh 4, Bcl-xL primary 10 and MCL1-BIM inh 4.
C=C(C)CNC(=S)N=Nc1c(O)[nH]c2ccc([N+](=O)[O-])cc12 was read as GLD-1 TGE inh 3, Bcl-xL primary 21, Mcl1-Bid inh 17, Mcl-1 Bim block 2, Mcl1-Noxa inh 65* and MCL1-BIM inh 15.
